Data as given in PubChem BioAssay (Tox21).
Unmarked numbers belong to inactive results. Activity calls are given as the source filed them. The call rests on the fitted dose curve.

target: Acetylcholinesterase (Homo sapiens) (UniProt P22303); assay: Acetylcholinesterase (AChE) small molecule antagonists: enzyme-based qHTS assay (AID 1347397); conditions: Potency: AChE enzyme activity inhibition; outcome: AChE enzyme activity inhibition; series mostly up to 115 µM; activity change, negative = inhibition: at the top concentration; further: nearly all actives have a fitted effect of over 55% in size
From the text: National Center for Advancing Translational Sciences [NCATS]
Division of Preclinical Innovation [DPI]
U.S. Environmental Protection Agency [EPA]
National Institutes of Environmental Health Sciences [NIEHS]
National Toxicology Program [NTP]
U.S. Food and Drug Administration [FDA]
Acetylcholinesterase (AChE) is the primary cholinesterase in the body that hydrolyzes a key neurotransmitter, acetylcholine. Inhibition of AChE activity can lead to neurotoxicity. The known inhibitors include organophosphorous pesticides (OP), chemical warfare agents, drugs, and various phytochemicals.
An enzyme-based assay with the recombinant human AChE and Amplite Colormetric acetylcholinesterase assay kit (AAT Bioquest, Sunnyvale, CA) was used to evaluate the chemicals in the Tox21 10K library that inhibit AChE activity. The assay uses 5, 5-dithiobis-(2-nitrobenzoic acid) (DTNB) to quantify the thiocholine produced from the hydrolysis of acetylthiocholine by AChE.
Tox21 Assay Protocol Summary:
For the enzyme-based AChE assay, recombinant human AChE (50 mU/mL) in 4 uL/well was dispensed into black, clear-bottom 1536-well plates using a Multidrop Combi dispenser (Thermo Scientific, MA). Then, 23 nL of compound or DMSO (vehicle control) was transferred into the assay plates by a Pintool Station (Wako Automation, CA). The plates were incubated for 30 min at room temperature, followed by the addition of 4 uL of colorimetric detection cocktail solution (DTNB, acetylthiocholine) into each well using a Flying Reagent Dispenser (Beckman Coulter, CA) and then 10 min incubation at room temperature.
On the % scale 0 is the no-effect control and ±100 the full control effect.

Chain of Acetylcholinesterase (Homo sapiens) (P22303 whole entry, looked up): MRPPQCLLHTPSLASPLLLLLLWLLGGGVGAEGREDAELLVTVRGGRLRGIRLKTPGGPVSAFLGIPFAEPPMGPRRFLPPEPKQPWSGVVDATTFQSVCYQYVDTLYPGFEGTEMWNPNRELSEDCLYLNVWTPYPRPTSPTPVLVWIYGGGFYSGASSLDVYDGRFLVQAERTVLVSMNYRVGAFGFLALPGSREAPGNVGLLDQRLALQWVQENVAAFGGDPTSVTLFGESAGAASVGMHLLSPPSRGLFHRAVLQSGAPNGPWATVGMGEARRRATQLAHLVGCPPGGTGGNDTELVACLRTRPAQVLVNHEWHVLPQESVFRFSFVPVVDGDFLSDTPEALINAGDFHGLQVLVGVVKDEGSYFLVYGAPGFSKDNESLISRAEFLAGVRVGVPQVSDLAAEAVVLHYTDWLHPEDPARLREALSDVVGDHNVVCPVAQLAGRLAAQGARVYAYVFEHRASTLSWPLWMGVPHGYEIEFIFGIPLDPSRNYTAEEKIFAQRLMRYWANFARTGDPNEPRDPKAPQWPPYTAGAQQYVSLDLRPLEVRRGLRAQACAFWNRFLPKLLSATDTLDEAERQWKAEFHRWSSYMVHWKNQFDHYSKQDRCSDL

SMILES | activity change, negative = inhibition | outcome
O=c1cc(-c2ccccc2)oc2ccc3ccccc3c12 | 1.11% | 
CC(C)(C)c1ccc(-c2ccc(C(C)(C)C)cc2)cc1 | -0.0015% | 
N=C(N)c1ccc2cc(OC(=O)c3ccc(N=C(N)N)cc3)ccc2c1 |  | inactive
CCNS(=O)(=O)c1ccc(C)cc1 | 0.535% | 
CCCCC1C(=O)N(c2ccccc2)N(c2ccc(O)cc2)C1=O (stereo not given) | -5.91% [at 53 µM] | 
O=C(OCC(O)CO)c1ccccc1Nc1ccnc2cc(Cl)ccc12 (stereo not given) | -3.16% [at 53 µM] | 
Cc1ccc(Cl)cc1Cl | 1.01% | 
CN1CCC(=C2c3ccccc3Sc3ccccc32)CC1 | -3.34% [at 53 µM] | 
COc1ccc(-c2ccc3cc(C(=O)O)ccc3c2)cc1C12CC3CC(CC(C3)C1)C2 | 0.139% [at 53 µM] | 
CCCCCCCCCCCCCC=O | 0.138% [at 10.5 µM] | 
Cc1cccc(C)c1NC(=O)c1ccccc1C(=O)O | 0% [at 53 µM] | 
C#CC(O)C(CC)CCCC (stereo not given) | -0.129% | 
CC(=O)c1ccc2c(c1)[C@H](NC(=O)c1ccc(F)cc1)[C@@H](O)C(C)(C)O2 | 0.361% | 
CN(C(=O)c1c(O)c2ccccc2n(C)c1=O)c1ccccc1 | 0% [at 53 µM] | 
CCN(CC)c1ccc2c(-c3ccc(S(=O)(=O)O)cc3S(=O)(=O)[O-])c3ccc(=[N+](CC)CC)cc-3oc2c1 | 2.32% | 
Clc1ccccc1-c1nc(-c2ccncc2)no1 | -0.248% [at 53 µM] | 
O=c1c2ccccc2nnn1CCl | 0.526% | 
O=C(c1ccccc1)C1CCCCC1 | -0.705% | 
O=S(=O)(O)c1ccc(N=Nc2c(O)ccc3ccccc23)cc1 | 14.6% | 
Cc1ccccc1N=C(N)N=C(N)N | 0.949% | 

SMILES | activity change, negative = inhibition | outcome
COC(=O)c1ccccc1C(=O)c1ccc(OCCN2CCCCC2)cc1 | 0.945% [at 53 µM] | 
O=C(O)c1cc(-c2ccc(F)cc2F)ccc1O | 0.135% [at 53 µM] | 
CC[C@H](C)[C@H](N)C(=O)O | 0.266% [at 53 µM] | 
CCN(CC)C(=O)N1CCN(C)CC1 | 0.139% [at 53 µM] | 
CCCCCCCCc1ccc(Nc2ccc(CCCCCCCC)cc2)cc1 | -1.77% [at 53 µM] | 
CCN(CC)CCNC(=O)c1cc(Cl)c(N)cc1OC | -8.58% [at 53 µM] | 
SCCCCCCCCS | -0.0151% | 
CC(C)C(=O)OCC(C)(C)C(O)C(C)C (stereo not given) | 0.293% | 
COc1ccc2c(c1OC)C(=O)O[C@@H]2[C@H]1c2c(cc3c(c2OC)OCO3)CCN1C | 1.22% [at 53 µM] | 
C=CCCC(=O)O | -2.24% | 
COc1ccnc(CS(=O)c2nc3cc(OC(F)F)ccc3[nH]2)c1OC (stereo not given) | -4.59% | 
CC(O)CN(CCCN(C)C)CCCN(C)C (stereo not given) | 0.996% | 
CN1C(=O)c2ccc([N+](=O)[O-])cc2C1=O | 0.818% | 
Cc1ccc2c(c1)CCCN2 | -0.597% | 
CCOc1ccc2ccccc2c1C(=O)N[C@@H]1C(=O)N2[C@@H]1SC(C)(C)[C@@H]2C(=O)O | 0.266% [at 53 µM] | 
COC(=O)CS | 0.136% | 
CC(C)(C)c1ccc(OC(=O)c2ccccc2O)cc1 | -2.47% | 
CN(CCOc1ccc(NS(C)(=O)=O)cc1)CCc1ccc(NS(C)(=O)=O)cc1 | -12.6% [at 53 µM] | 
CCC(C)(C)C(=O)O | -0.136% | 
COC(OC)(C(=O)c1ccccc1)c1ccccc1 | -0.782% | 
